Reference: PubChem BioAssay AID1578 (Sanford-Burnham Center for Chemical Genomics, 2009)
Screen size: about 290,000 compounds; about 3,000 (1%) were called active. No stated cut-off is given here; in the data, active means inhibition mostly above about 36% (no sharp cut-off); inactive means mostly below about 34%. This excerpt belongs to a sample that is enriched for actives.

Assay: NOD1 signaling inhibitors, primary screen, cell-based, luminescence, uHTS (AID 1578);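 further: HEK-293T reporter cells stimulated with the NOD1 agonist gamma-tri-DAP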
Conditions: NOD1-driven NF-kB luciferase reporter cells, at 4 µM, stronger effect = higher value

inhibition, inactive:
Cn1c(=O)n(C)c2cc(NC(=O)c3ccccc3NS(C)(=O)=O)ccc21 44.4%
CC(=O)c1c(C)n(-c2ccc(C)cc2)c2ccc(O)cc12 33.3%
Cc1onc(-c2ccccc2Cl)c1C(=O)OCC(=O)c1c(N)n(C)c(=O)n(C)c1=O -8.2%
COc1ccc(NC(=O)C(Cl)=C(Cl)Cl)cn1 30.7%
Cc1cc(C)c(S(=O)(=O)NCc2cccnc2)cc1C 9.3%
COc1ccc(-c2oc(NC(C)=O)c(C#N)c2-c2ccc(OC)cc2)cc1 11.7%
CCCCS(=O)(=O)N1CCN(S(=O)(=O)c2ccc(Cl)s2)CC1 -11%
COc1cccc(N2CCN(C(C)C(=O)NC34CC5CC(CC(C5)C3)C4)CC2)c1 (stereo unspecified) -31.5%
Cc1nonc1NC(=O)CSc1nc(C23CC4CC(CC(C4)C2)C3)nc2ccccc12 2.5%
Nc1c2c(nc3ccccc13)CCCC2 -26.6%
Cc1cc(C(=O)O/N=C(\N)c2ccc(C(C)(C)C)cc2)no1 -2.5%
COCCCN=C1NN=C(c2cc(C)n(Cc3ccco3)c2C)CS1 -8.2%
COCCN1C(=O)C(CC(=O)Nc2ccc(C(C)=O)cc2)SC1=Nc1ccccc1 (stereo unspecified) 4.5%
CCCc1cc(-c2n[nH]c(=S)n2-c2cccc(C)c2)cs1 -9.6%
COc1ccc(C(=O)C(OC(=O)CNC(=O)c2ccco2)c2ccccc2)cc1 (stereo unspecified) -7.7%
CN(C)CCNC(=O)c1c(CSc2ccccc2)noc1C(=O)NCc1ccccc1 -3.7%
CC(=O)c1cccc(NC(=O)Cn2c(=O)oc3cc(S(=O)(=O)N4CCCC4)ccc32)c1 -4.9%
O=c1cc(C(F)(F)F)oc2c1ccc1ccccc12 -3.4%
Cc1[nH]n(-c2cccc(Cl)c2)c(=O)c1-c1ccccc1 -18%
CN1CCN(c2ccc(NC(=O)c3ccco3)cc2Cl)CC1 -46.7%
COc1cc(/C=N\NC(=O)c2ccc(-c3ccccc3)cc2)ccc1OCC(N)=O -24.5%
COc1ccc(Cn2c3ccc(OC)cc3c3nc4ccccc4nc32)cc1 -41.1%
CC1CCCN(C(=O)CCNS(=O)(=O)c2ccc3c(c2)oc(=O)n3C)C1 (stereo unspecified) -23.9%
COc1ccc(C(=O)N/C(=C\c2ccccc2)C(=O)Nc2ccc(C(=O)O)cc2)cc1 0.4%
CCCCCCN(C(=O)CCl)c1ccccc1 -4.8%
NC(=O)/C(=C/c1cccnc1)NC(=O)c1ccccc1 4.1%
CC(=O)c1cnc2nc(SCc3ccccc3)nn2c1C -36%
O=C(O)c1cccc(NC(=S)N/N=C/c2ccccc2OCc2cccc(Br)c2)c1 -13.5%
Oc1ccc(-c2nc3ccccc3s2)cc1 -6.1%
CN(Cc1ccccc1)S(=O)(=O)c1ccc2c(c1)CCC(=O)N2 -21.5%
Cc1cc(C(=O)COC(=O)c2ccc(O)cc2)c(C)n1CC1COc2ccccc2O1 (stereo unspecified) -9.9%
CC(C)(C)S(=O)(=O)/C(C#N)=N/Nc1ccc(C#N)cc1 -38.5%
COc1ccc(S(=O)(=O)Nc2ccccc2C(=O)N2CCCCC2)cc1C -14.5%
FC(F)(F)c1ccccc1NC(=S)NN1CCOCC1 -11.5%
Cc1sc2ncnc(N3CCN(Cc4ccccc4)CC3)c2c1-c1ccccc1 43.2%
Cc1nc2ccc(Cl)cn2c1C(=O)NN -35.5%
CCOC(=O)c1cc(C)n(CCc2ccccc2)c1C -18.3%
O=C(NCCN1C(=O)S/C(=C\c2ccc(Cl)cc2)C1=O)c1ccc(F)c(S(=O)(=O)N2CCOCC2)c1 -0.6%
O=C(Oc1ccc2c(-c3ccccc3)cc(=O)oc2c1)C1CCCCC1 13.8%
CCC(CC)c1nnc(NC(=O)c2ccc3c(c2)OCO3)s1 -53.7%
COC(=O)N(NC(=O)C(O)(c1ccccc1)c1ccccc1)c1ccc(C)cc1 -13%
CCN(CC)CCNCC1C(=O)O[C@@H]2C[C@@]3(C)CCC[C@H](C)C3=C[C@H]12 (stereo partly specified) -10.7%
O=C(c1ccc(Cl)c(S(=O)(=O)N2CCCCC2)c1)N1CCCCC1 -30.5%
CCCCCn1c(C)c2c(OCC)cccc(=O)c2c1C -1%
O=C1/C(=C/c2cccc([N+](=O)[O-])c2)CSc2ccc(Cl)cc21 -12%
CCN(CC)CC(=O)NCc1cc(-c2ccc(OC)cc2)no1 -8.1%
COCCn1c(C)cc(C2=NNC(=NC(C)(C)C)SC2)c1C -27.4%
NC(CCC(=O)O)C12CC3CC(CC(C3)C1)C2 (stereo unspecified) -26.1%
COc1cccc(-c2nn3c(-c4cccc(C)c4)nnc3s2)c1 -87.2%
Cc1c(-c2ccccn2)c(=O)[nH]n1-c1ccc(F)cc1 -25.2%
Cn1nccc1C(=O)NC1CCCc2c1cnn2-c1cc(F)cc(F)c1 (stereo unspecified) 35.1%

inhibition, active:
CN(c1ccc(C(=O)NCCC2=CCCCC2)cc1)S(C)(=O)=O 68.1%
O=[N+]([O-])c1ccc(N2CCN(C(=S)NCc3ccc(Cl)cc3)CC2)cc1 89%
O=C(COC(=O)Cc1ccc(Br)cc1)NCc1ccc(F)cc1 48.2%
Cc1ccc(C)c(OC(=O)c2ccncc2)c1 54.5%
Oc1c(N=Nc2ccccn2)ccc2ccccc12 96.4%
O=C(/C=C\Nc1ccc2c(c1)OCO2)c1ccccn1 70.6%
Cc1cc(C)n(-c2nc3ccccc3c(=O)n2OCC#N)n1 109%
CN=c1scc(-c2cccs2)n1/N=C/c1ccccc1O 107%
CCc1cc(=O)oc2cc(OC(C)=O)cc(OC(C)=O)c12 41.8%
CN1/C(=C\C(=O)C[n+]2ccc3ccccc3c2)C(C)(C)c2ccccc21 47%
